About 2,800 (6%) of roughly 47,000 compounds were called active. No stated cut-off is given here; in the data, active means z-score above about 3 (passing the limit was not always enough); inactive means the rest. Shown is part of a subset that was picked to be rich in actives.
The compounds below were run against Endoribonuclease Dicer (Homo sapiens) (UniProt Q9UPY3) (assay: inhibitors of Dicer pre-microRNA processing, primary screen, biochemical, cat-ELCCA, chemiluminescence (AID 1347074;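 further: plate controls were vehicle for no effect and no enzyme for full effect; higher signal means more uncleaved substrate so more Dicer inhibition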)). Details: cat-ELCCA pre-miR-21 Dicer processing, at 25 µM, active compounds read high.
Endoribonuclease Dicer (Homo sapiens), sequence (Q9UPY3 whole entry, looked up): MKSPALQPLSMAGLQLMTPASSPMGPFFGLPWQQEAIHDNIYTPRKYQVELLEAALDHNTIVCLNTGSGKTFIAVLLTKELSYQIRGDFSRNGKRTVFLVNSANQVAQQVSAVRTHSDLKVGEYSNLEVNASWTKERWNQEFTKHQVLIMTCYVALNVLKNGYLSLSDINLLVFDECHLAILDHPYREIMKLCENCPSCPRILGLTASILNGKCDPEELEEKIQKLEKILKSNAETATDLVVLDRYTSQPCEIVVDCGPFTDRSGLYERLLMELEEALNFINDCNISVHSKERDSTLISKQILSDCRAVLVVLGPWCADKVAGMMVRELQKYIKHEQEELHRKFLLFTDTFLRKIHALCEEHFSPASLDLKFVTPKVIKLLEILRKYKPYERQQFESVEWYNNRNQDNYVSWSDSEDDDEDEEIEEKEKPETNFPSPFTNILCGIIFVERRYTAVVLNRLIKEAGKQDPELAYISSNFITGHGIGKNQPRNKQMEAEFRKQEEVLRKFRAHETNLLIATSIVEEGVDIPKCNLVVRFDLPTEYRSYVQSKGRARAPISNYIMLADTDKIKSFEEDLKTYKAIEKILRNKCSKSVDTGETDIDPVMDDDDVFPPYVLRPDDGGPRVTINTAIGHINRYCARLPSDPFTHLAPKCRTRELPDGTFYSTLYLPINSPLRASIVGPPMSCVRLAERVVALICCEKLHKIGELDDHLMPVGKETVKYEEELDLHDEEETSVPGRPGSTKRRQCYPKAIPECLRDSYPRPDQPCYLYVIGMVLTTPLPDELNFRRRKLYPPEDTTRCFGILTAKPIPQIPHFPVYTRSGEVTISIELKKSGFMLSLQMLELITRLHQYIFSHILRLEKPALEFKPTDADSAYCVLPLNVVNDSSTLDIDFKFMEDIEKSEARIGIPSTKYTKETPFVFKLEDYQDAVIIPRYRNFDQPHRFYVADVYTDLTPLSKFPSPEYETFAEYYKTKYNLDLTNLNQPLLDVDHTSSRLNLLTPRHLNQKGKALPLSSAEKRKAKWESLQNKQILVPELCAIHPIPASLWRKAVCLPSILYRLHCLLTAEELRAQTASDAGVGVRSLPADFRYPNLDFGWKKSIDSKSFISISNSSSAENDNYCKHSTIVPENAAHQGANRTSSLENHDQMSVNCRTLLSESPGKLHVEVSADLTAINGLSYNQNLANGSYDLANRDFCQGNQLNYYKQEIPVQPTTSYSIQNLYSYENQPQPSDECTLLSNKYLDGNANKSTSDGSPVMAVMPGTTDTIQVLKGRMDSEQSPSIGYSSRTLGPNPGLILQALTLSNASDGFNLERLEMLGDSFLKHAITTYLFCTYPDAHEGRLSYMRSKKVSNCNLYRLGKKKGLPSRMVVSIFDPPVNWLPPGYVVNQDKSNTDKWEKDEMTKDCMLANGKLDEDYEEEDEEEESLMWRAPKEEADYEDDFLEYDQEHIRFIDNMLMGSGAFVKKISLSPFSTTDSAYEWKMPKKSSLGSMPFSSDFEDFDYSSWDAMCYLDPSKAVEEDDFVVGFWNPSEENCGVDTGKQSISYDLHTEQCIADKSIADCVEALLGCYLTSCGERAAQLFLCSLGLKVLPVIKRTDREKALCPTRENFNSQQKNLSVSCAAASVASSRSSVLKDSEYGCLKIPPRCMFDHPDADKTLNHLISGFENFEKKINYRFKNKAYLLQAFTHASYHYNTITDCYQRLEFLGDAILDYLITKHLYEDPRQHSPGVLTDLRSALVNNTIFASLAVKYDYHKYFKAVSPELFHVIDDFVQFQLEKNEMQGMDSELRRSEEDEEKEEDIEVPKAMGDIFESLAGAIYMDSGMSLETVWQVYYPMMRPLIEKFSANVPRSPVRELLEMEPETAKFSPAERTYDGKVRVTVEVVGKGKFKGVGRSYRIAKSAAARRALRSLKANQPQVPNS

SMILES	z-score
CC[N+]1(C)CCCC(OC(=O)C(O)(c2ccccc2)c2ccccc2)C1 (stereo not given)	-0.07 (inactive)
CCOc1c(Br)cc(CNCCc2c[nH]c3ccccc23)cc1OC	6.45 (active)
CN(C)C(=O)Oc1nnc(SCCS(=O)(=O)c2ccc(F)cc2)n1C1CC1	-1.56 (inactive)
Fc1ccccc1CN1CCN(Cc2ccc3c(c2)OCO3)CC1	-0.5 (inactive)
Cc1cccc(-c2nc(C)cc(OC(=O)N(C)C)n2)c1	-0.47 (inactive)
